Here are results for 50 sequences from publication PMC6451091, “NextPBM: a platform to study cell-specific transcription factor binding and cooperativity”.

Whole data set: some 3,700 sequences, median “z-score” near 4, cut for the highest 2% near 8.4. Shown is part of a subset that was picked to be rich in the highest values.

In assay [1] the target is PU.1 (IVT) (UniProt P17947 1-270). In words: protein-binding microarray (PBM); 20 mM HEPES pH 7.9, 100 mM NaCl, 1 mM DTT, 0.2 mg/mL BSA, 0.02% Triton X-100, 2% milk, 0.4 mg/mL salmon testes DNA; 1 h; temperature not stated; high values mean tight binding. The following applies: dsDNA, one strand shown. In a few lines: (§1)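 Full-length untagged PU.1 was made by coupled human in vitro transcription/translation. It was bound for 1 h to custom double-stranded DNA microarrays carrying 20-bp genomic sites and single-nucleotide variants, 10 probes per site (5 per orientation). The binding buffer was HEPES pH 7.9 with 100 mM NaCl, 2% milk and salmon testes DNA. Bound protein was detected with anti-PU.1 and then a fluorescent secondary antibody. Binding is a z-score from scanned fluorescence after linear-regression normalisation.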

Assay [2] shares this target. The description is as above. The following applies: dsDNA, one strand shown. In a few lines:
as §1
The source holds these as a separate data set.

Sequence “GCCTAGCACGAAAAGAGGAAGCCCATGTGGTGCTAGGTCTTGATTCGCTTGACGCTGCTG” yielded a binding signal with PU.1 (IVT) [1] of 5.2 z-score.
For “GCCTAGCACGAAAAAAGGAAGTAGTATAAGTGCTAGGTCTTGATTCGCTTGACGCTGCTG”, in the assay with PU.1 (IVT) [1], the binding signal was 6.96 z-score.
The same measure, in the same setting: with “GCCTAGCACGAAAAGAGGAAGTTGGACATGTGCTAGGTCTTGATTCGCTTGACGCTGCTG” the figure was 8.75 z-score; with “GCCTAGCACGAAAAGAGGAAGTTGCTTACGTGCTAGGTCTTGATTCGCTTGACGCTGCTG”, 9.03 z-score.
As for “GCCTAGCACGAAAAGAGGAAATGGGGAGTGTGCTAGGTCTTGATTCGCTTGACGCTGCTG”, in the assay with PU.1 (IVT) [2], the binding signal was found to be 5.14 z-score.
For the sequence “GCCTAGCACGAAAAGAGGAAGTAGGATAAGTGCTAGGTCTTGATTCGCTTGACGCTGCTG”, the binding signal in the assay with PU.1 (IVT) [1] came out at 8.46 z-score.
Still for that read-out and setting: with “GCCTAGCACGAAAAGAGGAAGTTGGGGAAGTGCTAGGTCTTGATTCGCTTGACGCTGCTG” the figure was 8.94 z-score; with “GCCTAGCACGAAAAGAGGAAGTCTTGCATGTGCTAGGTCTTGATTCGCTTGACGCTGCTG”, 8.22 z-score.
With “GCCTAGCACGAAGTAGGGAAGTGAAAGAGGTGCTAGGTCTTGATTCGCTTGACGCTGCTG”, the binding signal with PU.1 (IVT) [2] stood at 3.36 z-score.
Sequence “GCCTAGCACAAAAAAAGGAAGTGAAAGTAGTGCTAGGTCTTGATTCGCTTGACGCTGCTG” came in with a binding signal with PU.1 (IVT) [1] of 6.78 z-score.
On to “GCCTAGCACGGTGGGAGGAAGTGATCGGTGTGCTAGGTCTTGATTCGCTTGACGCTGCTG”, for which the binding signal in the assay with PU.1 (IVT) [2] came to 3.72 z-score.
The sequence “GCCTAGCACGAAAAGGGGAAGTGAGGGATGTGCTAGGTCTTGATTCGCTTGACGCTGCTG” registered a binding signal with PU.1 (IVT) [1] of 7.81 z-score.
“GCCTAGCACGAAAAAAGGAAGTTGCACAGGTGCTAGGTCTTGATTCGCTTGACGCTGCTG”: the binding signal with PU.1 (IVT) [1] was 6.42 z-score.
Same read-out and setting: with “GCCTAGCACTGGGAGGAGAAGTGAAACCTGTGCTAGGTCTTGATTCGCTTGACGCTGCTG” the figure was 1.37 z-score.
As to “GCCTAGCACTGAAAGAGGAATTGCAACCAGTGCTAGGTCTTGATTCGCTTGACGCTGCTG”, in the assay with PU.1 (IVT) [1], the binding signal was determined as 2.04 z-score.
Same read-out and setting: the same measure for “GCCTAGCACGAAAAGAGGAAGTGAAGTTAGTGCTAGGTCTTGATTCGCTTGACGCTGCTG”: 8.28 z-score; for “GCCTAGCACGAAAAGAGGAAGTCTGAAAAGTGCTAGGTCTTGATTCGCTTGACGCTGCTG”: 7.48 z-score; for “GCCTAGCACGAAAAGAGGAAGTTAAAGAAGTGCTAGGTCTTGATTCGCTTGACGCTGCTG”: 8.52 z-score.
On the same count and under the same terms, with “GCCTAGCACAGTTGGAGGAAGTGGCACTTGTGCTAGGTCTTGATTCGCTTGACGCTGCTG” the figure was 2.78 z-score; with “GCCTAGCACGAAAACAGGAAGTGGGGATGGTGCTAGGTCTTGATTCGCTTGACGCTGCTG”, 7.43 z-score; with “GCCTAGCACCAAAAGAGGAAGTGGCATATGTGCTAGGTCTTGATTCGCTTGACGCTGCTG”, 8.01 z-score.
Same read-out and setting: with “GCCTAGCACCAAAAGAGGAAGTGGTGAAAGTGCTAGGTCTTGATTCGCTTGACGCTGCTG” the figure was 8.4 z-score; with “GCCTAGCACCAAAAGAGGAAGTTGGCAAAGTGCTAGGTCTTGATTCGCTTGACGCTGCTG”, 8.72 z-score; with “GCCTAGCACCAAAAGAGGAACTGCTGCTGGTGCTAGGTCTTGATTCGCTTGACGCTGCTG”, 6.83 z-score.
“GCCTAGCACCAAAAGAGGAAGTCAAGCTGGTGCTAGGTCTTGATTCGCTTGACGCTGCTG”: the binding signal in the assay with PU.1 (IVT) [1] amounted to 7.88 z-score.
Same read-out and setting: with “GCCTAGCACCAAAAGAGGAAGTCAGAGAGGTGCTAGGTCTTGATTCGCTTGACGCTGCTG” the figure was 7.94 z-score; with “GCCTAGCACCAAAAGAGGAAGTGGTATCAGTGCTAGGTCTTGATTCGCTTGACGCTGCTG”, 8.24 z-score; with “GCCTAGCACCAAAAGAGGAAGTGAAGCTGGTGCTAGGTCTTGATTCGCTTGACGCTGCTG”, 8.37 z-score.
Turning to “GCCTAGCACCAAAGAAGGAAGTGAAACTGGTGCTAGGTCTTGATTCGCTTGACGCTGCTG”, the binding signal with PU.1 (IVT) [1] is 4.74 z-score.
Consider “GCCTAGCACTGAGAGAGGAAGTAACTTAAGTGCTAGGTCTTGATTCGCTTGACGCTGCTG”, for which the binding signal with PU.1 (IVT) [2] worked out at 5.44 z-score.
With “GCCTAGCACCTGCCAGGGAAGTGAAATCAGTGCTAGGTCTTGATTCGCTTGACGCTGCTG”, the binding signal with PU.1 (IVT) [1] worked out at 1.1 z-score.
Same read-out and setting: with “GCCTAGCACGAGAAGAGGAAGTGAGATCTGTGCTAGGTCTTGATTCGCTTGACGCTGCTG” the figure was 6.45 z-score; with “GCCTAGCACAAAAAGAGGAAGAGGGGACAGTGCTAGGTCTTGATTCGCTTGACGCTGCTG”, 5.23 z-score; with “GCCTAGCACAAAAAAGGGAAGTGAAAATAGTGCTAGGTCTTGATTCGCTTGACGCTGCTG”, 7.69 z-score.
The same measure, in the same setting: the same measure for “GCCTAGCACAAAAAAGGGAAGTGATTTAAGTGCTAGGTCTTGATTCGCTTGACGCTGCTG”: 8.59 z-score; for “GCCTAGCACAAAAAAGGGAAGTGACATACGTGCTAGGTCTTGATTCGCTTGACGCTGCTG”: 7.76 z-score.
Sequence “GCCTAGCACAAAGTGGGGAAGTGACAAAAGTGCTAGGTCTTGATTCGCTTGACGCTGCTG” returned a binding signal in the assay with PU.1 (IVT) [2] of 3.36 z-score.
As for “GCCTAGCACAAAAAGGGGAAGTGACATAAGTGCTAGGTCTTGATTCGCTTGACGCTGCTG”, the binding signal with PU.1 (IVT) [1] came to 8.47 z-score.
Still for that read-out and setting: with “GCCTAGCACAAAAAAGGGAAGTGCCATAAGTGCTAGGTCTTGATTCGCTTGACGCTGCTG” the figure was 7.55 z-score; with “GCCTAGCACGAAAAGAGGAACCGTATGGTGTGCTAGGTCTTGATTCGCTTGACGCTGCTG”, 5.79 z-score.
On the same count and under the same terms, the same measure for “GCCTAGCACTAAAAGAGGAAGTAGCCAAAGTGCTAGGTCTTGATTCGCTTGACGCTGCTG”: 8.23 z-score.
In turn, “GCCTAGCACTAAAAGAGGAAGTGACCTCAGTGCTAGGTCTTGATTCGCTTGACGCTGCTG” returned a binding signal in the assay with PU.1 (IVT) [1] of 7.82 z-score.
In turn, “GCCTAGCACTAAAAGAGGAAGAGGAAGAAGTGCTAGGTCTTGATTCGCTTGACGCTGCTG” had a binding signal with PU.1 (IVT) [2] of 5.75 z-score.
In the assay with PU.1 (IVT) [1], “GCCTAGCACTAAAAGAGGAAGTAGGAATAGTGCTAGGTCTTGATTCGCTTGACGCTGCTG” showed a binding signal of 8.36 z-score.
For the sequence “GCCTAGCACTAAAAGAGGAAGTGCATTCAGTGCTAGGTCTTGATTCGCTTGACGCTGCTG”, in the assay with PU.1 (IVT) [1], the binding signal was determined as 8.5 z-score.
On the same count and under the same terms, with “GCCTAGCACTAAAAGAGGAAGTGCAACCAGTGCTAGGTCTTGATTCGCTTGACGCTGCTG” the figure was 8.29 z-score.
Consider “GCCTAGCACAGCAGGAGGAAGTGGGTGGAGTGCTAGGTCTTGATTCGCTTGACGCTGCTG”, for which the binding signal with PU.1 (IVT) [2] was 3.97 z-score.
In the assay with PU.1 (IVT) [1], “GCCTAGCACAAAAAAAGGAAATGAAATTAGTGCTAGGTCTTGATTCGCTTGACGCTGCTG” returned a binding signal of 3.65 z-score.
Still for that read-out and setting: with “GCCTAGCACCAAAAGAGGAAGAGTCTGACGTGCTAGGTCTTGATTCGCTTGACGCTGCTG” the figure was 4.26 z-score.
The same measure, in the same setting: with “GCCTAGCACACAAAAAGGAACTGTTCCCCGTGCTAGGTCTTGATTCGCTTGACGCTGCTG” the figure was 2.27 z-score.
